Source: PubChem (The Scripps Research Institute Molecular Screening Center)
Shown are actives, neighbours in structure and some others; about 2.4% of the full set was active somewhere.
ASK1 inh: ASK1 kinase inhibitors, primary screen, biochemical, AlphaScreen; AlphaScreen MKK6 phosphorylation by ASK1, luminescence; Mitogen-activated protein kinase kinase kinase 5 (Homo sapiens), Q99683; AID 1159602, 2016; 0.99% of 22,000 active; inhibition, % at 7.44 µM; in the data active = inhibition above about 35%;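 also: 0% = median of compound wells and 100% = no enzyme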
ULK1 inh: ULK1 kinase inhibitors, primary screen, biochemical, AlphaScreen. AlphaScreen Atg13 phosphorylation by ULK1, luminescence. inhibition, % at 5.96 µM. 1.9% of 30,000 active. AID 1259251, 2017; in the data active = inhibition above about 43%;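 also: 0% = median of compound wells and 100% = no enzyme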
Target sequence (O75385 whole entry, looked up): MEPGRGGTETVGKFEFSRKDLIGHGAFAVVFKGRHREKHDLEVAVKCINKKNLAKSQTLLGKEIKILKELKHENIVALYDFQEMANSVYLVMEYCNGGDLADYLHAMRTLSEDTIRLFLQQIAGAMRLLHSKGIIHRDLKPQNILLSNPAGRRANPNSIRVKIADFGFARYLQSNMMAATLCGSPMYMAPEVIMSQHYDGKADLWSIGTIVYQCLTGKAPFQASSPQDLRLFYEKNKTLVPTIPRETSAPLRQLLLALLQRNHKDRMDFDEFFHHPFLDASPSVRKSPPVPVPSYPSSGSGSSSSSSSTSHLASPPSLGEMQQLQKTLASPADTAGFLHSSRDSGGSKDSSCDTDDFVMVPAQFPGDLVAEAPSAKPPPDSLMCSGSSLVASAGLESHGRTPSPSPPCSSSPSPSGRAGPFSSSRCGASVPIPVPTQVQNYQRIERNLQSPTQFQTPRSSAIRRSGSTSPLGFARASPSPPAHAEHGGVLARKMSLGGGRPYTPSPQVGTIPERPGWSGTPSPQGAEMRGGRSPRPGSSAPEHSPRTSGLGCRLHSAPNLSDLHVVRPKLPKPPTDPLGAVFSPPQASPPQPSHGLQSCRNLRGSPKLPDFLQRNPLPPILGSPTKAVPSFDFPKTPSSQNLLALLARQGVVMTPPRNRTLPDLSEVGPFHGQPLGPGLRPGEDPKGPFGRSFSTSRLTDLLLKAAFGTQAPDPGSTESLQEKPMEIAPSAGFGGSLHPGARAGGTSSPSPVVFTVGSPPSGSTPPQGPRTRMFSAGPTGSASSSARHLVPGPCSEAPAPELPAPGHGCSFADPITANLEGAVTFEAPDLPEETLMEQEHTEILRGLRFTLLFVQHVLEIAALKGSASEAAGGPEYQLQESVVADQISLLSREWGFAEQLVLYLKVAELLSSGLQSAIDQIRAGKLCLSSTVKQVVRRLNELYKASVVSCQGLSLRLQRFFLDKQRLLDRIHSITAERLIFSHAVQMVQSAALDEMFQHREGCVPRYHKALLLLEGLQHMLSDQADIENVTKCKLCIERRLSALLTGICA
* hit, by the source's call; · = no result given.

SMILES | ASK1 inh | ULK1 inh
N#Cc1cc(-c2ccnc(Nc3ccc(N4CCOCC4)cc3)n2)cc(N2CCOCC2)c1 | 31 | 3
O=C(O)c1c(Cl)c(Cl)c(Cl)c(Cl)c1-c1c2cc(I)c(=O)c(I)c-2oc2c(I)c(O)c(I)cc12 | · | 45*
O=C(O)c1cc(O)ccc1O | · | 4
Nc1cccc(-c2cc(Nc3ccc(Oc4ccccc4)cc3)nc(N)n2)c1 | -2 | -23
CC(C)n1cnc2c(Nc3ccc4c(c3)OCO4)nc(Nc3cnccn3)nc21 | 1 | 49*
Oc1cc(O)c2c(c1)O[C@H](c1ccc(O)c(O)c1)[C@@H](O)C2 | · | 53*
Cc1[nH]cnc1CN1CCc2c(c3ccccc3n2C)C1=O | · | 78*
Cc1ncn(-c2ccc(Nc3ncc4cccc(-c5cnn(CCN6CCOCC6)c5)c4n3)cc2)n1 | -9 | 63*
Cc1nc(-c2ccc3cnc(Nc4ccc(-n5cnc(N6CCOCC6)n5)cc4)nc3c2)n[nH]1 | -21 | 19
N[C@H](Cc1ccc(-c2cn[nH]c2)cc1)C(=O)NCc1ccccc1 | -20 | -19
COc1ccc(C(=O)c2oc3ccc(NC(C)=O)cc3c2C)cc1 | · | 58*
Nn1cnnc1N/N=C/c1ccc(-c2cccc([N+](=O)[O-])c2)o1 | · | 45*
O=C(Nc1ccc2c(c1)OCO2)c1cnc(Nc2ccncn2)s1 | 15 | 7
N#Cc1cc(-c2ccnc(Nc3ccc(N4CCNCC4)cc3)n2)cc(N2CCOCC2)c1 | 34 | 93*
Cc1cnc(Nc2ccccc2)nc1NCCOc1ccccc1 | 3 | 15
Cc1cnc(-c2csc3ccccc23)nc1NCCCN1CCCC1=O | -4 | 6
O=C(NCC(O)c1ccc(Br)cc1)c1cccc(-c2ccc3cnccc3c2)c1 (configuration not stated) | 5 | -8
Cc1cc(-c2cccc3cnc(Nc4ccc(-n5cnc(C)n5)cc4)nc23)ccn1 | 3 | -14
Cc1ncn(-c2ccc(Nc3nccc(-c4ccc(S(C)(=O)=O)cc4)n3)cc2)n1 | -12 | 2
COc1cc(Nc2nc(Nc3ccccn3)ncc2C)cc(OC)c1OC | -9 | 51*
COc1cccc(CN(CCCN(C)C)C(=O)Nc2ccc(-c3cn[nH]c3)cc2OC)c1 | -8 | -10
NC(CO)C(=O)NNCc1ccc(O)c(O)c1O (configuration not stated) | · | 65*
c1ccc(-c2ccnc(Nc3ccc(-c4ncn[nH]4)cc3)n2)cc1 | -16 | -10
CC(C)N(CCNC(=O)c1ccnc(Nc2ccc(-n3ccnc3)cc2)c1)C(C)C | -5 | -7
c1cc(Nc2cc(C3CC3)[nH]n2)cc(Nc2ccc(N3CCOCC3)cc2)n1 | 10 | 47*
SMILES | ASK1 inh | ULK1 inh
Cn1c(Nc2ccc(N3CCC(C(=O)NCCN4CCOCC4)CC3)nn2)nc2ccccc21 | 3 | 11
CCN1CCN(c2cc(C#N)cc(-c3ccnc(Nc4ccc(N5CCOCC5)cc4)n3)c2)CC1 | -32 | 53*
CC(CNc1nccc(Nc2ccncn2)n1)c1cccs1 (configuration not stated) | 10 | 44*
COc1cc2nc(Nc3ccncc3)nc(Nc3ccc(NC(C)=O)cc3)c2cc1OC | 8 | -15
Cc1ncn(-c2ccc(Nc3ncc4cccc(-c5ccccn5)c4n3)cc2)n1 | -31 | 53*
Nc1nc(Nc2ccc3c(c2)OCO3)cc(Nc2nccc3ccccc23)n1 | 24 | -3
NC(=O)c1ccccc1Nc1nc(Nc2ccc(F)cc2)ncc1Cl | -66 | 85*
c1ccc(Nc2cc(Nc3ccc4c(c3)OCO4)ncn2)cc1 | 4 | 6
O=CN1CCN(c2ncc(-c3ccc(Cl)cc3)cn2)CC1 | · | -26
Cc1cnc(Nc2ccc3ncccc3c2)nc1Nc1ccc2c(c1)OCO2 | -29 | -11
O=C1c2c(O)cccc2C(C2OC(CO)[C@@H](O)[C@H](O)[C@H]2O)c2cc(CO)cc(O)c21 (some centres not stated) | · | -1
CNC(=O)c1ccccc1Nc1cc(NC(=O)C2CCc3ccccc32)ncc1C(F)(F)F (configuration not stated) | 4 | 34
CNC(=O)c1ccccc1Nc1cc(Nc2ccc3[nH]nc(C4=CCNCC4)c3c2)ncc1C(F)(F)F | -8 | -20
CNS(=O)(=O)c1ccccc1Nc1nc(Nc2cc(OC)ccc2OC)ncc1Br | -3 | 64*
CC(C)n1cnc2c(NC3CCN(Cc4ccccc4)CC3)nc(Nc3ccncn3)nc21 | 12 | 15
Cc1ncn(-c2ccc(Nc3nccc(-c4ccc(N5CCOCC5)cc4)n3)cc2)n1 | 7 | 16
COc1cccc(CN(CCN)C(=O)Nc2ccc(-c3cn[nH]c3)cc2OCCCO)c1 | 20 | 78*
CC(=O)Nc1ccc(Nc2nc(N3CCN(c4ccccn4)CC3)nc3c2ncn3Cc2ccc(C(F)(F)F)cc2)cc1 | 6 | -58
O=C(Cc1cn(-c2ccc(Nc3ccccc3)nn2)c2ccccc12)NCCN1CCOCC1 | 8 | 16
Cn1cc(-c2ccc3cnc(Nc4ccc(-n5cnc(N6CCOCC6)n5)cc4)nc3c2C2CC2)cn1 | -91 | 41
COc1ccc(-c2nc(NCCCN3CCCC3=O)nc(OC)n2)cc1 | -1 | 14
COc1ccc(-c2nc3ncnc(NCCN4CCOCC4)c3[nH]2)cn1 | -2 | -2
